# Assay results reported in publication PMC11006913.
# Where a chain is given by its changes, count along the chain named.
# Experiments:
# Assay in all cases: PBM; 200 nM protein, PBS
# Details in all cases: dsDNA, one strand shown
# HOXA2 [1] = target: HOXA2 (Homo sapiens, UniProt O43364 129-215, R185T)
# HOXD13 [2] = target: HOXD13 (Homo sapiens, UniProt P35453 263-343, T313R)
# HOXA2 [3] = target: HOXA2 (Homo sapiens, UniProt O43364 129-215, R185K)
# HOXD13 [4] = target: HOXD13 (Homo sapiens, UniProt P35453 263-343)
# Chain of HOXD13 (Homo sapiens, UniProt P35453 263-343) (P35453 263-343): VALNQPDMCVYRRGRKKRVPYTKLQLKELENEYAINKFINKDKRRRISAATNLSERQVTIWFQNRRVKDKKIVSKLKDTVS
# HOXD13 [5] = target: HOXD13 (Homo sapiens, UniProt P35453 263-343, T313A)
# Chain of HOXD13 (Homo sapiens, UniProt P35453 263-343, T313A) (P35453 263-343 T313A): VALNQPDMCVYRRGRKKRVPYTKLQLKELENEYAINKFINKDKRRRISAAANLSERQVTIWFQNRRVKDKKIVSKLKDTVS
# HOXA2 [6] = target: HOXA2 (Homo sapiens, UniProt O43364 129-215, Y150S)
# Chain of HOXA2 (Homo sapiens, UniProt O43364 129-215, Y150S) (O43364 129-215 Y150S): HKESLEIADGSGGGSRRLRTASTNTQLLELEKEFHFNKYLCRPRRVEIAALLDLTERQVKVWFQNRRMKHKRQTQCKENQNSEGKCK
# HOXA2 [7] = target: HOXA2 (Homo sapiens, UniProt O43364 129-215)
# Chain of HOXA2 (Homo sapiens, UniProt O43364 129-215) (O43364 129-215): as the sequence (O43364 129-215 Y150S) above, with S22Y counted along it
# SIX6 [8] = target: T1, SIX6 (Homo sapiens, UniProt O95475 114-200, T165G)
# T1 sequence: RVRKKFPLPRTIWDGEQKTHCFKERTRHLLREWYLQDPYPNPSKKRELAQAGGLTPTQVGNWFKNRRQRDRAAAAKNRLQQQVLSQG
# SIX6 [9] = target: T2, SIX6 (Homo sapiens, UniProt O95475 114-200, T165A)
# T2 sequence: T1 sequence with G52A
# MSX2 [10] = target: MSX2 (Homo sapiens, UniProt P35548 130-214, R199I)
# Chain of MSX2 (Homo sapiens, UniProt P35548 130-214, R199I) (P35548 130-214 R199I): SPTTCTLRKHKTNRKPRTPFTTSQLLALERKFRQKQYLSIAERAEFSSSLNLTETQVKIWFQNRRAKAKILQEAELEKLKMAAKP
# MSX2 [11] = target: MSX2 (Homo sapiens, UniProt P35548 130-214)
# Chain of MSX2 (Homo sapiens, UniProt P35548 130-214) (P35548 130-214): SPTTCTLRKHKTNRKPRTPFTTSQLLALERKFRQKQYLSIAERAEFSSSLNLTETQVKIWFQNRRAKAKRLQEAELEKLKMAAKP
# MSX2 [12] = target: MSX2 (Homo sapiens, UniProt P35548 130-214, F161Y)
# Chain of MSX2 (Homo sapiens, UniProt P35548 130-214, F161Y) (P35548 130-214 F161Y): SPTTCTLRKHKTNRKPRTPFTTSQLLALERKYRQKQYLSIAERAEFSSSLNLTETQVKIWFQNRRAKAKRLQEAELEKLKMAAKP
# HOXB9 [13] = target: HOXB9 (Homo sapiens, UniProt P17482 171-250)
# Chain of HOXB9 (Homo sapiens, UniProt P17482 171-250) (P17482 171-250): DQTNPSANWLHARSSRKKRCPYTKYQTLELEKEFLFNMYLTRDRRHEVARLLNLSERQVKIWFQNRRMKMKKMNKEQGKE
# HOXB9 [14] = target: HOXB9 (Homo sapiens, UniProt P17482 171-250, R186Q)
# Chain of HOXB9 (Homo sapiens, UniProt P17482 171-250, R186Q) (P17482 171-250 R186Q): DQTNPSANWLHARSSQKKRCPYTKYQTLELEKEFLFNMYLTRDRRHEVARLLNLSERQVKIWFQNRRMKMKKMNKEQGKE
# HESX1 = HESX1 (Homo sapiens, UniProt Q9UBX0 95-180)
# Chain of HESX1 (Q9UBX0 95-180): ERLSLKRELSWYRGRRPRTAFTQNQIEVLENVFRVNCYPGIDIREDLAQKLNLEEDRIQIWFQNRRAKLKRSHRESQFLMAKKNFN
# NKX2-6 [15] = target: T3, NKX2-6 (Homo sapiens, UniProt A6NCS4 118-204)
# T3 sequence: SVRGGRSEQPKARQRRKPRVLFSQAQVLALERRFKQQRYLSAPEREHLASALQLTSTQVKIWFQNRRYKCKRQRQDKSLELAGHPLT
# NKX2-6 [16] = target: T4, NKX2-6 (Homo sapiens, UniProt A6NCS4 118-204, F151L)
# T4 sequence: T3 sequence with F34L
# ALX3 [17] = target: ALX3 (Homo sapiens, UniProt O95076 139-225, N203Q)
# Chain of ALX3 (Homo sapiens, UniProt O95076 139-225, N203Q) (O95076 139-225 N203Q): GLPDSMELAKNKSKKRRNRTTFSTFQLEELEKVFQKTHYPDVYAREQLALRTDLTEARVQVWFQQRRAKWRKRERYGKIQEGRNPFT
# ALX3 [18] = target: ALX3 (Homo sapiens, UniProt O95076 139-225)
# Chain of ALX3 (Homo sapiens, UniProt O95076 139-225) (O95076 139-225): as the sequence (O95076 139-225 N203Q) above, with Q65N counted along it
# ALX3 [19] = target: ALX3 (Homo sapiens, UniProt O95076 139-225, L168Q)
# Chain of ALX3 (Homo sapiens, UniProt O95076 139-225, L168Q) (O95076 139-225 L168Q): as the sequence (O95076 139-225 N203Q) above, with L30Q, Q65N counted along it
# ALX3 [20] = target: ALX3 (Homo sapiens, UniProt O95076 139-225, L168V)
# Chain of ALX3 (Homo sapiens, UniProt O95076 139-225, L168V) (O95076 139-225 L168V): as the sequence (O95076 139-225 N203Q) above, with L30V, Q65N counted along it
# ALX3 [21] = target: ALX3 (Homo sapiens, UniProt O95076 139-225, N203S)
# Chain of ALX3 (Homo sapiens, UniProt O95076 139-225, N203S) (O95076 139-225 N203S): as the sequence (O95076 139-225 N203Q) above, with Q65S counted along it
# ALX1 [22] = target: ALX1 (Homo sapiens, UniProt Q15699 118-204, L144V)
# Chain of ALX1 (Homo sapiens, UniProt Q15699 118-204, L144V) (Q15699 118-204 L144V): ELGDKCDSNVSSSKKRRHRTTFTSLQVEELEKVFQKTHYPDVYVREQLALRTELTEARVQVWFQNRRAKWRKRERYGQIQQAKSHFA
# ALX1 [23] = target: ALX1 (Homo sapiens, UniProt Q15699 118-204, L144R)
# Chain of ALX1 (Homo sapiens, UniProt Q15699 118-204, L144R) (Q15699 118-204 L144R): as the sequence (Q15699 118-204 L144V) above, with V27R counted along it
# ALX1 [24] = target: ALX1 (Homo sapiens, UniProt Q15699 118-204)
# Chain of ALX1 (Homo sapiens, UniProt Q15699 118-204) (Q15699 118-204): as the sequence (Q15699 118-204 L144V) above, with V27L counted along it
# PITX2 = PITX2 (Homo sapiens, UniProt Q99697 72-157)
# Chain of HOXA2 (Homo sapiens, UniProt O43364 129-215, R185T) (O43364 129-215 R185T): as the sequence (O43364 129-215 Y150S) above, with S22Y, R57T counted along it
# Chain of HOXA2 (Homo sapiens, UniProt O43364 129-215, R185K) (O43364 129-215 R185K): as the sequence (O43364 129-215 Y150S) above, with S22Y, R57K counted along it
# Chain of HOXD13 (Homo sapiens, UniProt P35453 263-343, T313R) (P35453 263-343 T313R): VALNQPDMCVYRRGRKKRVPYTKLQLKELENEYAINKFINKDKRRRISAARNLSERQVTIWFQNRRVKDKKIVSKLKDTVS
sequence,measurement,setting,value
AATTTATG,binding signal,HOXA2 [1],"10.1 upbm affinity estimate (log intensity, higher = more binding, comparable within an allelic series)"
same,binding signal,HOXD13 [2],"10.7 upbm affinity estimate (log intensity, higher = more binding, comparable within an allelic series)"
same,binding signal,HOXA2 [3],"11.9 upbm affinity estimate (log intensity, higher = more binding, comparable within an allelic series)"
same,binding signal,HOXD13 [4],"11.6 upbm affinity estimate (log intensity, higher = more binding, comparable within an allelic series)"
same,binding signal,HOXD13 [5],"11.5 upbm affinity estimate (log intensity, higher = more binding, comparable within an allelic series)"
same,binding signal,HOXA2 [6],"10.9 upbm affinity estimate (log intensity, higher = more binding, comparable within an allelic series)"
same,binding signal,HOXA2 [7],"10.1 upbm affinity estimate (log intensity, higher = more binding, comparable within an allelic series)"
GGTGACAC,binding signal,SIX6 [8],"10.4 upbm affinity estimate (log intensity, higher = more binding, comparable within an allelic series)"
same,binding signal,SIX6 [9],"10.4 upbm affinity estimate (log intensity, higher = more binding, comparable within an allelic series)"
CCGCCGCA,binding signal,HOXA2 [1],"7.15 upbm affinity estimate (log intensity, higher = more binding, comparable within an allelic series)"
same,binding signal,MSX2 [10],"9.56 upbm affinity estimate (log intensity, higher = more binding, comparable within an allelic series)"
same,binding signal,HOXA2 [3],"10.1 upbm affinity estimate (log intensity, higher = more binding, comparable within an allelic series)"
same,binding signal,MSX2 [11],"9.59 upbm affinity estimate (log intensity, higher = more binding, comparable within an allelic series)"
same,binding signal,MSX2 [12],"9.59 upbm affinity estimate (log intensity, higher = more binding, comparable within an allelic series)"
same,binding signal,HOXA2 [6],"10.4 upbm affinity estimate (log intensity, higher = more binding, comparable within an allelic series)"
same,binding signal,HOXA2 [7],"7.05 upbm affinity estimate (log intensity, higher = more binding, comparable within an allelic series)"
ACGACACC,binding signal,SIX6 [8],"10.6 upbm affinity estimate (log intensity, higher = more binding, comparable within an allelic series)"
same,binding signal,SIX6 [9],"10.6 upbm affinity estimate (log intensity, higher = more binding, comparable within an allelic series)"
CATGACAC,binding signal,SIX6 [8],"10.7 upbm affinity estimate (log intensity, higher = more binding, comparable within an allelic series)"
ATCAATAG,binding signal,HOXA2 [1],"9.12 upbm affinity estimate (log intensity, higher = more binding, comparable within an allelic series)"
same,binding signal,HOXB9 [13],"10.1 upbm affinity estimate (log intensity, higher = more binding, comparable within an allelic series)"
same,binding signal,HOXB9 [14],"10.1 upbm affinity estimate (log intensity, higher = more binding, comparable within an allelic series)"
same,binding signal,HOXA2 [7],"9.47 upbm affinity estimate (log intensity, higher = more binding, comparable within an allelic series)"
GGTGTAAC,binding signal,SIX6 [8],"10.4 upbm affinity estimate (log intensity, higher = more binding, comparable within an allelic series)"
same,binding signal,SIX6 [9],"10.4 upbm affinity estimate (log intensity, higher = more binding, comparable within an allelic series)"
ACACCACC,binding signal,SIX6 [8],"10.3 upbm affinity estimate (log intensity, higher = more binding, comparable within an allelic series)"
ATTTACGC,binding signal,HESX1,"7.63 upbm affinity estimate (log intensity, higher = more binding, comparable within an allelic series)"
GACACCCA,binding signal,SIX6 [8],"10.5 upbm affinity estimate (log intensity, higher = more binding, comparable within an allelic series)"
TAACTTGA,binding signal,HESX1,"7.21 upbm affinity estimate (log intensity, higher = more binding, comparable within an allelic series)"
AAGTAGAG,binding signal,HESX1,"7.4 upbm affinity estimate (log intensity, higher = more binding, comparable within an allelic series)"
AAGTGTCA,binding signal,SIX6 [8],"10.5 upbm affinity estimate (log intensity, higher = more binding, comparable within an allelic series)"
same,binding signal,SIX6 [9],"10.5 upbm affinity estimate (log intensity, higher = more binding, comparable within an allelic series)"
same,binding signal,MSX2 [11],"10.6 upbm affinity estimate (log intensity, higher = more binding, comparable within an allelic series)"
same,binding signal,MSX2 [12],"10.5 upbm affinity estimate (log intensity, higher = more binding, comparable within an allelic series)"
GCTAATCA,binding signal,HOXA2 [1],"12.5 upbm affinity estimate (log intensity, higher = more binding, comparable within an allelic series)"
same,binding signal,MSX2 [10],"11 upbm affinity estimate (log intensity, higher = more binding, comparable within an allelic series)"
CTGGTGTC,binding signal,SIX6 [8],"10.6 upbm affinity estimate (log intensity, higher = more binding, comparable within an allelic series)"
GGTTATGA,binding signal,HESX1,"7.26 upbm affinity estimate (log intensity, higher = more binding, comparable within an allelic series)"
AGGTGTCG,binding signal,SIX6 [8],"10.5 upbm affinity estimate (log intensity, higher = more binding, comparable within an allelic series)"
same,binding signal,SIX6 [9],"10.4 upbm affinity estimate (log intensity, higher = more binding, comparable within an allelic series)"
GACACCTC,binding signal,SIX6 [8],"10.4 upbm affinity estimate (log intensity, higher = more binding, comparable within an allelic series)"
GACACCTA,binding signal,SIX6 [8],"10.6 upbm affinity estimate (log intensity, higher = more binding, comparable within an allelic series)"
same,binding signal,SIX6 [9],"10.5 upbm affinity estimate (log intensity, higher = more binding, comparable within an allelic series)"
CGCCACGC,binding signal,HOXA2 [1],"7.14 upbm affinity estimate (log intensity, higher = more binding, comparable within an allelic series)"
same,binding signal,MSX2 [10],"9.28 upbm affinity estimate (log intensity, higher = more binding, comparable within an allelic series)"
same,binding signal,NKX2-6 [15],"9.43 upbm affinity estimate (log intensity, higher = more binding, comparable within an allelic series)"
same,binding signal,HOXA2 [3],"10.1 upbm affinity estimate (log intensity, higher = more binding, comparable within an allelic series)"
same,binding signal,MSX2 [11],"9.35 upbm affinity estimate (log intensity, higher = more binding, comparable within an allelic series)"
same,binding signal,NKX2-6 [16],"9.12 upbm affinity estimate (log intensity, higher = more binding, comparable within an allelic series)"
same,binding signal,MSX2 [12],"9.31 upbm affinity estimate (log intensity, higher = more binding, comparable within an allelic series)"
same,binding signal,HOXA2 [6],"10.3 upbm affinity estimate (log intensity, higher = more binding, comparable within an allelic series)"
same,binding signal,HOXA2 [7],"7.2 upbm affinity estimate (log intensity, higher = more binding, comparable within an allelic series)"
CCCCCCCA,binding signal,HOXA2 [1],"7.25 upbm affinity estimate (log intensity, higher = more binding, comparable within an allelic series)"
same,binding signal,ALX3 [17],"7.7 upbm affinity estimate (log intensity, higher = more binding, comparable within an allelic series)"
same,binding signal,HOXA2 [3],"9.99 upbm affinity estimate (log intensity, higher = more binding, comparable within an allelic series)"
same,binding signal,ALX3 [18],"7.68 upbm affinity estimate (log intensity, higher = more binding, comparable within an allelic series)"
same,binding signal,ALX3 [19],"7.68 upbm affinity estimate (log intensity, higher = more binding, comparable within an allelic series)"
same,binding signal,ALX3 [20],"7.64 upbm affinity estimate (log intensity, higher = more binding, comparable within an allelic series)"
same,binding signal,HOXA2 [6],"10.2 upbm affinity estimate (log intensity, higher = more binding, comparable within an allelic series)"
same,binding signal,ALX3 [21],"7.67 upbm affinity estimate (log intensity, higher = more binding, comparable within an allelic series)"
same,binding signal,HOXA2 [7],"7.37 upbm affinity estimate (log intensity, higher = more binding, comparable within an allelic series)"
GACACCCC,binding signal,SIX6 [8],"10.6 upbm affinity estimate (log intensity, higher = more binding, comparable within an allelic series)"
CCGGTTCC,binding signal,HOXA2 [1],"6.98 upbm affinity estimate (log intensity, higher = more binding, comparable within an allelic series)"
same,binding signal,ALX1 [22],"6.06 upbm affinity estimate (log intensity, higher = more binding, comparable within an allelic series)"
same,binding signal,ALX3 [17],"7.77 upbm affinity estimate (log intensity, higher = more binding, comparable within an allelic series)"
same,binding signal,NKX2-6 [15],"9.05 upbm affinity estimate (log intensity, higher = more binding, comparable within an allelic series)"
same,binding signal,HOXA2 [3],"10.1 upbm affinity estimate (log intensity, higher = more binding, comparable within an allelic series)"
same,binding signal,ALX1 [23],"6.02 upbm affinity estimate (log intensity, higher = more binding, comparable within an allelic series)"
same,binding signal,ALX3 [18],"7.63 upbm affinity estimate (log intensity, higher = more binding, comparable within an allelic series)"
same,binding signal,ALX3 [19],"7.69 upbm affinity estimate (log intensity, higher = more binding, comparable within an allelic series)"
same,binding signal,NKX2-6 [16],"9.2 upbm affinity estimate (log intensity, higher = more binding, comparable within an allelic series)"
same,binding signal,ALX3 [20],"7.7 upbm affinity estimate (log intensity, higher = more binding, comparable within an allelic series)"
same,binding signal,HOXA2 [6],"10.4 upbm affinity estimate (log intensity, higher = more binding, comparable within an allelic series)"
same,binding signal,ALX1 [24],"6 upbm affinity estimate (log intensity, higher = more binding, comparable within an allelic series)"
same,binding signal,ALX3 [21],"7.77 upbm affinity estimate (log intensity, higher = more binding, comparable within an allelic series)"
same,binding signal,HOXA2 [7],"6.81 upbm affinity estimate (log intensity, higher = more binding, comparable within an allelic series)"
ATTACACC,binding signal,SIX6 [8],"10.7 upbm affinity estimate (log intensity, higher = more binding, comparable within an allelic series)"
same,binding signal,SIX6 [9],"10.7 upbm affinity estimate (log intensity, higher = more binding, comparable within an allelic series)"
same,binding signal,PITX2,"9.68 upbm affinity estimate (log intensity, higher = more binding, comparable within an allelic series)"
